Data taken from PubChem BioAssay AID1159580 (chemical genetic matrix, 2015).
Where “and” joins values, the source holds several entries; their conditions need not be identical. Identical values can stand only once. Hit rate of the full screen: of about 5,500 compounds, about 2,000 (36%) were called active. About 18% were inconclusive and are not listed. No stated cut-off is given here; in the data, active means normalized growth mostly below about 0.91 (no sharp cut-off); inconclusive means no clear call, values can overlap the other calls; inactive means mostly above about 0.92. The list shows a part of the results.

Experiment: chemical genetic growth profiling, strain panel (AID 1159580);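 further: tested at 20 µM; growth read once vehicle control cultures reached saturation at 30 °C; 1 = growth at the plate median or of vehicle wells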
Conditions: S. cerevisiae deletion strains, growth OD

Measured: normalized growth

NS(=O)(=O)c1cc2c(cc1Cl)NC(C1CC3C=CC1C3)NS2(=O)=O (stereo unspecified)
inactive: locus YAL013W, strain DEP1, stronger effect = lower value 1 | locus YAL021C, strain ccr4, stronger effect = lower value 1 | locus YAL026C, strain drs2, stronger effect = lower value 0.99 | locus YAL030W, strain snc1, stronger effect = lower value 0.99 | locus YAL040C, strain CLN3, stronger effect = lower value 0.979 | locus YBL061C, strain skt5, stronger effect = lower value 1 | locus YBR009C, strain hhf1, stronger effect = lower value 0.982 | locus YBR021W, strain FUR4, stronger effect = lower value 1.03 | locus YBR023C, strain chs3, stronger effect = lower value 0.991 | locus YBR171W, strain sec66, stronger effect = lower value 0.981 | locus YBR229C, strain ROT2, stronger effect = lower value 0.96 | locus YBR231C, strain swc5, stronger effect = lower value 0.989 | locus YBR279W, strain paf1, stronger effect = lower value 0.996 | locus YCL011C, strain gbp2, stronger effect = lower value 0.989 | locus YCL016C, strain dcc1, stronger effect = lower value 0.995 | locus YCL029C, strain bik1, stronger effect = lower value 0.941 | locus YCL061C, strain MRC1 (second series), stronger effect = lower value 0.99 | locus YCL061C, strain MRC1, stronger effect = lower value 0.991 | locus YCL069W, strain vba3, stronger effect = lower value 0.997 | locus YCR088W, strain abp1, stronger effect = lower value 0.991 | locus YDL005C, strain med2, stronger effect = lower value 0.983 | locus YDL035C, strain GPR1, stronger effect = lower value 1.01 | locus YDL040C, strain nat1, stronger effect = lower value 0.994 | locus YDL074C, strain BRE1, stronger effect = lower value 1.01 | locus YDL101C, strain DUN1, stronger effect = lower value 0.967 | locus YDL134C, strain PPH21, stronger effect = lower value 0.99 | locus YDL185W, strain tfp1, stronger effect = lower value 0.959 | locus YDL192W, strain arf1, stronger effect = lower value 0.992 | locus YDR001C, strain nth1, stronger effect = lower value 0.985 | locus YDR069C, strain doa4, stronger effect = lower value 1.01 | locus YDR101C, strain arx1, stronger effect = lower value 1 | locus YDR137W, strain rgp1, stronger effect = lower value 1.01 | locus YDR150W, strain NUM1, stronger effect = lower value 0.981 and 1 | locus YDR159W, strain sac3, stronger effect = lower value 0.987 | locus YDR162C, strain NBP2, stronger effect = lower value 0.911 | locus YDR195W, strain ref2 0.963 | locus YDR297W, strain sur2, stronger effect = lower value 0.991 | locus YDR318W, strain mcm21, stronger effect = lower value 1.02 | locus YDR334W, strain swr1, stronger effect = lower value 0.995 | locus YDR335W, strain msn5, stronger effect = lower value 0.991 | locus YDR363W, strain ESC2, stronger effect = lower value 0.956 | locus YDR388W, stronger effect = lower value 1 | locus YDR392W, strain spt3, stronger effect = lower value 0.924 | locus YDR502C, strain sam2, stronger effect = lower value 0.978 | locus YEL003W, strain gim4, stronger effect = lower value 0.997 | locus YEL037C, strain rad23, stronger effect = lower value 0.999 | locus YEL061C, strain CIN8 (second series), stronger effect = lower value 0.984 | locus YEL061C, strain CIN8, stronger effect = lower value 0.989 | locus YER002W, strain NOP16, stronger effect = lower value 0.987 | locus YER015W, strain faa2, stronger effect = lower value 0.994 | locus YER016W, strain bim1, stronger effect = lower value 0.994 | locus YER110C, stronger effect = lower value 0.937 | locus YER111C, strain swi4, stronger effect = lower value 0.98 | locus YER155C, strain BEM2 (second series), stronger effect = lower value 0.974 | locus YER155C, strain BEM2, stronger effect = lower value 0.988 | locus YER167W, strain BCK2, stronger effect = lower value 1.04 | locus YFR010W, strain ubp6, stronger effect = lower value 0.988 | locus YGL078C, strain dbp3, stronger effect = lower value 0.986 | locus YGL086W, strain mad1, stronger effect = lower value 1.03 | locus YGL167C, strain pmr1, stronger effect = lower value 0.987 | locus YGL173C, strain kem1, stronger effect = lower value 0.994 | locus YGL227W, strain vid30, stronger effect = lower value 0.978 | locus YGL240W, strain doc1, stronger effect = lower value 0.977 | locus YGL248W, strain PDE1, stronger effect = lower value 0.979 | locus YGL253W, strain hxk2, stronger effect = lower value 0.995 | locus YGR078C, strain PAC10, stronger effect = lower value 1.01 | locus YGR135W, strain pre9, stronger effect = lower value 0.987 | locus YGR229C, strain SMI1, stronger effect = lower value 0.998 | locus YGR252W, strain gcn5, stronger effect = lower value 1.07 | locus YHR013C, strain ard1, stronger effect = lower value 0.962 | locus YHR027C, strain rpn1, stronger effect = lower value 0.993 | locus YHR030C, strain SLT2, stronger effect = lower value 1 and 1.02 | locus YHR079C, strain IRE1 (second series), stronger effect = lower value 1.01 | locus YHR079C, strain IRE1, stronger effect = lower value 1.02 | locus YHR094C, strain hxt1, stronger effect = lower value 0.998 | locus YHR129C, strain ARP1, stronger effect = lower value 0.994 | locus YHR142W, strain chs7, stronger effect = lower value 1 | locus YHR200W, strain rpn10, stronger effect = lower value 0.997 | locus YIL066C, strain RNR3, stronger effect = lower value 0.989 | locus YIL073C, strain SPO22, stronger effect = lower value 1.08 | locus YIL125W, strain kgd1, stronger effect = lower value 0.992 | locus YIR030C, strain dcg1, stronger effect = lower value 0.984 | locus YJL092W, strain hpr5, stronger effect = lower value 0.99 | locus YJL095W, strain BCK1 (second series), stronger effect = lower value 0.99 | locus YJL095W, strain BCK1, stronger effect = lower value 1.01 and 1.06 | locus YJL115W, strain asf1, stronger effect = lower value 0.997 | locus YJL129C, strain trk1, stronger effect = lower value 0.986 | locus YJL134W, strain LCB3, stronger effect = lower value 0.984 | locus YJL154C, strain vps35, stronger effect = lower value 0.988 | locus YJL164C, strain tpk1, stronger effect = lower value 0.997 | locus YJL166W, strain qcr8, stronger effect = lower value 0.997 | locus YJL168C, strain set2, stronger effect = lower value 0.992 | locus YJL187C, strain SWE1 (second series), stronger effect = lower value 0.975 | locus YJL187C, strain SWE1, stronger effect = lower value 0.989 | locus YJR043C, strain POL32, stronger effect = lower value 1.06 | locus YJR066W, strain TOR1, stronger effect = lower value 0.976
